Assay [1] concerns the target Sphingosine kinase 1 (Homo sapiens) (UniProt Q9NYA1). To be noted: at 1 µM.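 Note: mean SPHK1 inhibition value reported from the GSK PKIS kinase panel screen.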
Assay [2] concerns the target T1, Sphingosine kinase 2 (Homo sapiens) (UniProt Q9NRA0).
T1 sequence (whole entry): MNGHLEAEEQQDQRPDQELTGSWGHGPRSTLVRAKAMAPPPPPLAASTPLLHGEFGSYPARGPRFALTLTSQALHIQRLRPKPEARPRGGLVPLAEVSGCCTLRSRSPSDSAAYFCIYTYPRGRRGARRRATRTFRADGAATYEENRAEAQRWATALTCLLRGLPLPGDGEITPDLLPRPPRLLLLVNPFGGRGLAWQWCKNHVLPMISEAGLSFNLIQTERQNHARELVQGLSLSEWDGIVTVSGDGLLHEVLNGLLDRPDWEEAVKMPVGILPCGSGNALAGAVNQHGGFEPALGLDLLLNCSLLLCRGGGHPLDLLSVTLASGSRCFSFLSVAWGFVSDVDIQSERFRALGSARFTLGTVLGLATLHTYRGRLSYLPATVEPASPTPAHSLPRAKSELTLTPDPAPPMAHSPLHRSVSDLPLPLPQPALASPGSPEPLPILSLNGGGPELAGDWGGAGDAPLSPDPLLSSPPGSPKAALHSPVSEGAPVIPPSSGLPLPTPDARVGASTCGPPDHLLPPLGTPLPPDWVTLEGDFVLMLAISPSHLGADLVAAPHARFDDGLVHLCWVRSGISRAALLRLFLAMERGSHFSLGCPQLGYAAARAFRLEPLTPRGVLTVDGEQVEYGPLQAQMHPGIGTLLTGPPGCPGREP
Particulars: at 0.1 µM.

Assay [3] addresses T1, Sphingosine kinase 2 (Homo sapiens). Particulars: at 1 µM.
The target in assay [4] is Casein kinase II subunit alpha (Homo sapiens) (UniProt P68400). Particulars: at 0.1 µM.
Casein kinase II subunit alpha (Homo sapiens), sequence (P68400 whole entry, looked up): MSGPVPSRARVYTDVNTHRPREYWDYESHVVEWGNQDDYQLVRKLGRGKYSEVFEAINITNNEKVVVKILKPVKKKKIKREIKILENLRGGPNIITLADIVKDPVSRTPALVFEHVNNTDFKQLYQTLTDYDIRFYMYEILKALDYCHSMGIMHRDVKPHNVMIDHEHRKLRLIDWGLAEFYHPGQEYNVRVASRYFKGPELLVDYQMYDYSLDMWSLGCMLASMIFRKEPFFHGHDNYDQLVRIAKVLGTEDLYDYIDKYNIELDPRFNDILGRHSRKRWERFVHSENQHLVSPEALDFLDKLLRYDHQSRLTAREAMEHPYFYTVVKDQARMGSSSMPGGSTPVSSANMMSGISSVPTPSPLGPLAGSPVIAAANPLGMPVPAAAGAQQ
Assay [5] has the same target. Particulars: at 1 µM.
Assay [6] deals with T2, Inhibitor of nuclear factor kappa-B kinase subunit alpha (Homo sapiens) (UniProt O15111).
T2 sequence (whole entry): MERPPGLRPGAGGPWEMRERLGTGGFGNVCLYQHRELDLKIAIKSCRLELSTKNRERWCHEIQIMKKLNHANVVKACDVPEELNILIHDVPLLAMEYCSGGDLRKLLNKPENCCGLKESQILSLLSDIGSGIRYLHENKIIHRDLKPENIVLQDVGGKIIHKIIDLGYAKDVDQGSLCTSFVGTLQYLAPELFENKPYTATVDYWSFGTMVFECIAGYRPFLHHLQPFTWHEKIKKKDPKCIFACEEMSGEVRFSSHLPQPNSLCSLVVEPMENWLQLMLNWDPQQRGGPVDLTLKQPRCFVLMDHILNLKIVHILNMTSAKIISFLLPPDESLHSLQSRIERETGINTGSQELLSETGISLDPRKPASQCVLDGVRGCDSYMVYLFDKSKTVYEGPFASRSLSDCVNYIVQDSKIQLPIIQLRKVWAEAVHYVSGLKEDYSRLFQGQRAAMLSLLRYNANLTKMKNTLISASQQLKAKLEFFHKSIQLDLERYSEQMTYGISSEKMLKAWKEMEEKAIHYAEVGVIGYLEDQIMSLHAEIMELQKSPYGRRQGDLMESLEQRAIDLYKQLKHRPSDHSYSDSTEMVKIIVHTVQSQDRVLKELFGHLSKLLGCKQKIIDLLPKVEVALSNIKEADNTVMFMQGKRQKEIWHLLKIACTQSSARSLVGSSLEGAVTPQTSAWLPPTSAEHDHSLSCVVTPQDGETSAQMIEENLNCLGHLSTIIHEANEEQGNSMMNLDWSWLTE
Particulars: at 0.1 µM.

Assay [7] concerns the target T2, Inhibitor of nuclear factor kappa-B kinase subunit alpha (Homo sapiens). To be noted: at 1 µM.
The target in assay [8] is T3, Inhibitor of nuclear factor kappa-B kinase subunit beta (Homo sapiens) (UniProt O14920).
T3 sequence (whole entry): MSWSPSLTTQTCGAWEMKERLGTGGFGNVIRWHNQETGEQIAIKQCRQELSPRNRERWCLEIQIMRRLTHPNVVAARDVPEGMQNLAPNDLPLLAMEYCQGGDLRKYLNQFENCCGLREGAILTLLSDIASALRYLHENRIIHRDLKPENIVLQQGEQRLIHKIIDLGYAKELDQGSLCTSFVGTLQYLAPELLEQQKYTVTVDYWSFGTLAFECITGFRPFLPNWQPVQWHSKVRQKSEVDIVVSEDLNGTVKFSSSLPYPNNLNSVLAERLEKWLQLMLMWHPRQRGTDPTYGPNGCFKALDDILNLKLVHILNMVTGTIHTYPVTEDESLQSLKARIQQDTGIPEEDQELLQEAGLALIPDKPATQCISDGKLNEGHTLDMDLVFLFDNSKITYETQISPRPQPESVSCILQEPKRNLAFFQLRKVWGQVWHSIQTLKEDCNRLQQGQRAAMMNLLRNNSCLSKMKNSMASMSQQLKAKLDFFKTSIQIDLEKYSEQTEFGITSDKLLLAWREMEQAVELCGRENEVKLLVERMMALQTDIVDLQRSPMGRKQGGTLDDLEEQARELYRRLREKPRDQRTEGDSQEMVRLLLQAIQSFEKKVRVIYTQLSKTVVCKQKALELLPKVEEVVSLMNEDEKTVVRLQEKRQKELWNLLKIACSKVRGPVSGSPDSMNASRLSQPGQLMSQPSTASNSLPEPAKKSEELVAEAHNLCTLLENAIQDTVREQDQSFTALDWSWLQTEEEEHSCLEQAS
To be noted: at 0.1 µM.

The target in assay [9] is T3, Inhibitor of nuclear factor kappa-B kinase subunit beta (Homo sapiens). To be noted: at 1 µM.
For assay [10], the target named is T4, Inhibitor of nuclear factor kappa-B kinase subunit epsilon (Homo sapiens) (UniProt Q14164).
T4 sequence (whole entry): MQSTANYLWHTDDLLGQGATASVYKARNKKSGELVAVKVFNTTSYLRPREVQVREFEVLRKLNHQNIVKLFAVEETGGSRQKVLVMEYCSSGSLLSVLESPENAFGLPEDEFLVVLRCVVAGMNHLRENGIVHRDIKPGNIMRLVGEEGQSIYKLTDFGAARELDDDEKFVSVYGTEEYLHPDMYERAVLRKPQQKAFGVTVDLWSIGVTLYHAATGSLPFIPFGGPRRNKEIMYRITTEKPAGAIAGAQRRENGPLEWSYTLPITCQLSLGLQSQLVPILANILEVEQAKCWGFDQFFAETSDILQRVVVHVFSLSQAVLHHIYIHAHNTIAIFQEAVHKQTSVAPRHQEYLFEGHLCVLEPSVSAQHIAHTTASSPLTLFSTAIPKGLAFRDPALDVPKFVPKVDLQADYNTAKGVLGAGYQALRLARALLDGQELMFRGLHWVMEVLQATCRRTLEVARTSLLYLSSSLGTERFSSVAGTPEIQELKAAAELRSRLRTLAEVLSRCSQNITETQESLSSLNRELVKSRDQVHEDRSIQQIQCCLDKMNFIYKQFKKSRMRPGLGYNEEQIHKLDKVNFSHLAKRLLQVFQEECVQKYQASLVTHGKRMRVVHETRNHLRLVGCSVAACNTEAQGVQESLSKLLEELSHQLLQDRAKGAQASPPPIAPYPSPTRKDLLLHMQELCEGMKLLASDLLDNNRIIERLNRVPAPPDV
Particulars: at 0.1 µM.

Assay [11] addresses T4, Inhibitor of nuclear factor kappa-B kinase subunit epsilon (Homo sapiens). Particulars: at 1 µM.
Assay [12] deals with T5, Serine/threonine-protein kinase Nek1 (Homo sapiens) (UniProt Q96PY6).
T5 sequence (whole entry): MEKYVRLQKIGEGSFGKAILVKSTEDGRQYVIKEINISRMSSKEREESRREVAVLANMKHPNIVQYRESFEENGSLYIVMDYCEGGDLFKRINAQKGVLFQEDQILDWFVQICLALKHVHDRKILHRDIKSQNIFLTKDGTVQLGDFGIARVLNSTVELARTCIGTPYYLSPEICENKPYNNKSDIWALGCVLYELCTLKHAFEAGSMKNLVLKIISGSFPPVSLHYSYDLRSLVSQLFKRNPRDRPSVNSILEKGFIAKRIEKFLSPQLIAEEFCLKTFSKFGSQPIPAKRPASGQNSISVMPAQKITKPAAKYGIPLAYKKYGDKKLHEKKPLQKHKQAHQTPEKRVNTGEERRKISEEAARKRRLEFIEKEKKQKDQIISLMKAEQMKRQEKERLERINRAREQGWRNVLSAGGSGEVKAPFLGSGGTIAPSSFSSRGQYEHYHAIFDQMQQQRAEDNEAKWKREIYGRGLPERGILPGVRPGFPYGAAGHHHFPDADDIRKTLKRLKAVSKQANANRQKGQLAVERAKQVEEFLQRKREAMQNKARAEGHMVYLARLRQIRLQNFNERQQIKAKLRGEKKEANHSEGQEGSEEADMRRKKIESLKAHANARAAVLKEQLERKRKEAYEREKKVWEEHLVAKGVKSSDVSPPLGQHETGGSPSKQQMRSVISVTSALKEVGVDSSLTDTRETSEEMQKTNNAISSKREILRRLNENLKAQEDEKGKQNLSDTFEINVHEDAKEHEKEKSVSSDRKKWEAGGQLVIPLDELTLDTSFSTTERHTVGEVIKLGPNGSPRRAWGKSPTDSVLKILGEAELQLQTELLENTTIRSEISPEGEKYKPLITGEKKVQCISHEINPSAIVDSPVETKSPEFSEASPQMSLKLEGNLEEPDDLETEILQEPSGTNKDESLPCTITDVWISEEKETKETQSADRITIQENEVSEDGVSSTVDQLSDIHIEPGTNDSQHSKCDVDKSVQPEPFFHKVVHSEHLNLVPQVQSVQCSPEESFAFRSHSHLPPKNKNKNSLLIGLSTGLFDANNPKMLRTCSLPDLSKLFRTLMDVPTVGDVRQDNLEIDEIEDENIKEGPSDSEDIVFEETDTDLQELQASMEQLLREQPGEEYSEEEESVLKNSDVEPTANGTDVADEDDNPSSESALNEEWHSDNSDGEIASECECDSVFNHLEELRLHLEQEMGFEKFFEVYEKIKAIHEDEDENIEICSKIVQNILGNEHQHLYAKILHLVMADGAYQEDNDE
Particulars: at 0.1 µM.

The target of assay [13] is T5, Serine/threonine-protein kinase Nek1 (Homo sapiens). To be noted: at 1 µM.
In assay [14] the target is T6, Serine/threonine-protein kinase Nek2 (Homo sapiens) (UniProt P51955).
T6 sequence (whole entry): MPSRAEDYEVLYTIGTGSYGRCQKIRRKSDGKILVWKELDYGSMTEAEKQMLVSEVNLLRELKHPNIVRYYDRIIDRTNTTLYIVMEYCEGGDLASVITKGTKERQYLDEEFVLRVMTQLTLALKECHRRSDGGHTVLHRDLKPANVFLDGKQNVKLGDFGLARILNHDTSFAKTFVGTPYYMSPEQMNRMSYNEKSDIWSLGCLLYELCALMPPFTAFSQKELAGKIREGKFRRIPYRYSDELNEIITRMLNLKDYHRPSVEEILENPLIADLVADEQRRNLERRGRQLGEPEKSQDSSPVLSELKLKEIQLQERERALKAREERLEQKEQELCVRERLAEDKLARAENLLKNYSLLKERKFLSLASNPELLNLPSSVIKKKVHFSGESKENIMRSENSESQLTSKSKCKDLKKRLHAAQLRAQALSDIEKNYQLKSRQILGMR
To be noted: at 0.1 µM.

Assay [15] deals with T6, Serine/threonine-protein kinase Nek2 (Homo sapiens). Particulars: at 1 µM.
The target of assay [16] is Serine/threonine-protein kinase Nek6 (Homo sapiens) (UniProt Q9HC98). Particulars: at 0.1 µM.
Serine/threonine-protein kinase Nek6 (Homo sapiens), sequence (Q9HC98 whole entry): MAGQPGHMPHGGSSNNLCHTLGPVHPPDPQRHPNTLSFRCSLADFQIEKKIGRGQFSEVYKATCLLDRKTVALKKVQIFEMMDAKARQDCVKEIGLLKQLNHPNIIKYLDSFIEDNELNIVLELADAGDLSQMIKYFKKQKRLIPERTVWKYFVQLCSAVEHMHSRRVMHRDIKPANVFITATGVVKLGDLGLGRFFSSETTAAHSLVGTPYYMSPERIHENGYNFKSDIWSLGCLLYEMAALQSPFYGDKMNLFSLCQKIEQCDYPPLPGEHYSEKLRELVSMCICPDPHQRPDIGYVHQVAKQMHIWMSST
Assay [17] has the same target. To be noted: at 1 µM.
The target of assay [18] is Serine/threonine-protein kinase Nek7 (Homo sapiens) (UniProt Q8TDX7). Particulars: at 0.1 µM.
Serine/threonine-protein kinase Nek7 (Homo sapiens), sequence (Q8TDX7 whole entry, looked up): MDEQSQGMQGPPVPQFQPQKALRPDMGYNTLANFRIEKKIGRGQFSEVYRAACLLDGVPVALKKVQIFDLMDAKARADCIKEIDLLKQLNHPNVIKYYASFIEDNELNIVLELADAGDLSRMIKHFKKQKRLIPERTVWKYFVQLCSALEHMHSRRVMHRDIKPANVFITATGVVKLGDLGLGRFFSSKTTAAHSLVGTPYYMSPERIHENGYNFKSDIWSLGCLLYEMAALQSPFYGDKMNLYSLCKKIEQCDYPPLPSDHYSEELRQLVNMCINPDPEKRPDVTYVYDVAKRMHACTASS
Assay [19] shares this target. To be noted: at 1 µM.
Assay [20] deals with T7, Serine/threonine-protein kinase Nek9 (Homo sapiens) (UniProt Q8TD19).
T7 sequence (whole entry): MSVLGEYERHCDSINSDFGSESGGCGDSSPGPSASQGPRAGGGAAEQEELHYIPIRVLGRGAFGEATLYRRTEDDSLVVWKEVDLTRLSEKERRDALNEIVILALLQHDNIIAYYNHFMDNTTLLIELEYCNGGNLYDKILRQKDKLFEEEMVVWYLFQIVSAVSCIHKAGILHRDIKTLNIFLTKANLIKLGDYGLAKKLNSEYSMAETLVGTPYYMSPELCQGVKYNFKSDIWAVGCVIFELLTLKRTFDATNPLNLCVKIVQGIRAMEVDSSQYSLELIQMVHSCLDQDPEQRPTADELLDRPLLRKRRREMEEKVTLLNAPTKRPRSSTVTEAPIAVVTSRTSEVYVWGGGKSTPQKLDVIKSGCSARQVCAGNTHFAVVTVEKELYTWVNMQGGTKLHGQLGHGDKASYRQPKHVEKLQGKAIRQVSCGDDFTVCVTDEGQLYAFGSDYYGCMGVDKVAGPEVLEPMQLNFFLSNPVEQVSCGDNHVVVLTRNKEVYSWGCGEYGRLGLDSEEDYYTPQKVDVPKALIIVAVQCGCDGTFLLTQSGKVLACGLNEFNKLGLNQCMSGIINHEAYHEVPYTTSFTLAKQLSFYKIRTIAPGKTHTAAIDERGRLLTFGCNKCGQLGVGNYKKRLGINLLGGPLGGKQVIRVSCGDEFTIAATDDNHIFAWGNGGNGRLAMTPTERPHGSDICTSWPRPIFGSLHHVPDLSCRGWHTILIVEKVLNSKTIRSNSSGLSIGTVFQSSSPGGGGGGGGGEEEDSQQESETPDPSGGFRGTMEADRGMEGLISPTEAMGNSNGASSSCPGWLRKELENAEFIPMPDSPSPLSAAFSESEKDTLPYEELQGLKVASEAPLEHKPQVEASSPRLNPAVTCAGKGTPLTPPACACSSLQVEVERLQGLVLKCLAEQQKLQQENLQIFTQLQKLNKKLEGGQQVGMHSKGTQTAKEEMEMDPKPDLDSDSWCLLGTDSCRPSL
Particulars: at 0.1 µM.

Sphingosine kinase 1 (Homo sapiens), sequence (Q9NYA1 whole entry): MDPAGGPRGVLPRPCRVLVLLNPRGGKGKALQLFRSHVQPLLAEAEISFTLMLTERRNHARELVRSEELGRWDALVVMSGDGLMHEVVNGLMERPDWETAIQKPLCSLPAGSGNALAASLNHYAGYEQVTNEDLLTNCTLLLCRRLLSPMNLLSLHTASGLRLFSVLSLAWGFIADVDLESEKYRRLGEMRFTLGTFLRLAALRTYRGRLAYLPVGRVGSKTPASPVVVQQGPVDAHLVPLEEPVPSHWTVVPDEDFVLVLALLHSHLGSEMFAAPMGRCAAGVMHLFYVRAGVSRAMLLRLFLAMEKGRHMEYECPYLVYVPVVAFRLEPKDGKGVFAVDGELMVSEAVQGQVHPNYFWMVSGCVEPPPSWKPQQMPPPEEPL

As usually defined, the inhibition is the relative decrease from the control value, in per cent. Take `CN1CCC(n2cnc(-c3ccc(F)cc3)c2-c2ccnc(Nc3ccccc3)n2)CC1`: the inhibition in assay [1] was -6.88%; in assay [2] it was -0.42%; in assay [3], 0.78%; in assay [4], 3.62%; in [5] it was 8.56%; in [6] it was 6.78%. The inhibition in assay [7] worked out at 1.62%; in assay [8] it was 2.83%; in assay [9], 3.93%; in assay [10], 3.59%; in assay [11], 6.75%; in assay [12], 1.95%. Moreover, the inhibition came out at 2.29% in assay [13]; 2.54% in [14]; 3.52% in assay [15]; 4.42% in [16]; 3.58% in [17]; 2.94% in assay [18]. For the same compound, the inhibition in [19] worked out at 2.65%; in assay [20], 5.58%.

For the origin of these results see ChEMBL document CHEMBL1961873, “Compounds: GSK PKIS; Assays: Nanosyn kinase panel” (2012).
